Screening data (PubChem)
Only some compounds are listed: those with a hit (about 19% of all), similar ones and a draw of the others.
ELG1 repair inh: blocks ELG1-dependent DNA repair in HEK293T cells; hit rate 2.3% among 330,000; Potency, µM (highest dose often 46.1 µM), actives largely listed as inhibitors; HEK293T ELG1-luciferase reporter, luminescence, 16 h; DNA damage induced by 5-fluorouridine; further: nearly all actives have a fitted effect of over 55% in size
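DMSO vehicle served as the neutral condition. Each well held 2,000 cells given 5-fluorouridine plus compound; after 16 hr at 37 °C/5% CO2, ONE-Glo was added and luciferase measured 30 min later.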
HT1080 IDH1KD tx: HT-1080 IDH1 knockdown cell toxicity (counter line). hit rate 2% among 360,000. Potency, µM (series often up to 46.1 µM), usual class: cytotoxic. HT-1080 IDH1 knockdown viability, ATP luminescence, 48 h
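In this qHTS, HT-1080 cells depleted of IDH1 are exposed for 48 h at 37 °C to compound titrations. Toxicity is scored from CellTiter-Glo luminescence, with DMSO as full viability and medium alone as none.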
HT1080NT lethal: kills 2HG-producing HT-1080-NT fibrosarcoma cells. HT-1080-NT fibrosarcoma viability, CellTiter-Glo ATP luminescence, 48 h. hit rate 1.6% among 360,000. Potency, µM (doses to about 46.1 µM), actives largely listed as cytotoxic. AID 686970;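 further: NT is the 2HG producing partner of a matched IDH1 knockdown line; nearly all actives have a fitted effect of over 55% in size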
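HT-1080-NT fibrosarcoma cells (2HG-overproducing), 750 cells/well in RPMI with 5% FBS, dosed after 2 h and incubated 48 h at 37C. CellTiter-Glo luminescence normalized to DMSO and no-cell wells; concentration-response curves fitted and classed.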
IL-1B inflam inh: blocks inflammasome-driven IL-1 beta release | THP-1 LPS/ATP IL-1B secretion, AlphaLISA, 16 h; stronger effect = lower value | hit rate 4.7% among 360,000 | activity change, % at 57.5 µM | AID 743279; in the data active means activity change below about -50%; inconclusive means mostly about -30% to -49%
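Secreted IL-1B measured by AlphaLISA bead assay after 16 h compound exposure of THP-1 cells; compounds (final up to 57.5 uM) added 1 h before LPS (250 ng/mL) and ATP (1.25 mM) stimulation; lower signal means less secretion.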
TDP1 cell noCPT: qHTS for Inhibitors of human tyrosyl-DNA phosphodiesterase 1 (TDP1): qHTS in cells in absence of CPT. hit rate 15% among 420,000. Potency, µM (doses to about 46.2 µM), most hits filed as inhibitors. AID 686978, 2013. DT40 Tdp1-/- hTDP1 cells, no CPT, ATP luminescence, 48 h; further: nearly all actives have a fitted effect of over 55% in size
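Seeded 400 DT40-hTDP1 cells/well (vehicle DMSO, no 20 nM CPT); pinned compounds; ≥48 hr at 37 °C; CellTiter-Glo luminescence as viability measure.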
DT40 TDP1 CPT: DT40-hTDP1 cell growth loss with CPT | chicken DT40 Tdp1-/-;hTDP1 cells + 20 nM CPT, ATP luminescence, 48 h | Potency, µM (top dose mostly 46.2 µM), most hits filed as inhibitors | hit rate 12% among 420,000; further: nearly all actives have a fitted effect of over 55% in size
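Chicken DT40 Tdp1-/- cells stably complemented with human TDP1 were seeded at 400 cells/well in medium containing 20 nM camptothecin, exposed to pin-transferred compounds, and grown at 37 °C for at least 48 hr. Viability was read as ATP luminescence.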
Hits are given with their value; - = inactive; ? = inconclusive; . = not tested or not shown; [ ] = another dose, or the depositor's remark. Unless noted, the call rests on the fitted dose curve; in most records, active means well fitted curve in the direction sought with a large enough effect; inconclusive means small, poorly fitted or top-dose-only effect, or another doubt; inactive means no such curve, though single readings can be large; an effect the other way counts as inactive or inconclusive.

SMILES	ELG1 repair inh	HT1080 IDH1KD tx	HT1080NT lethal	IL-1B inflam inh	TDP1 cell noCPT	DT40 TDP1 CPT
CN(c1ccc(C(=O)NCCSC(C)(C)C)cc1)S(=O)(=O)c1ccccc1	?	-	-	-	?	?
Cn1cnc([N+](=O)[O-])c1S(=O)(=O)c1cccc(Cl)c1	?	?	?	?	2.3µM	1.8µM
COc1cc(C2CC(=O)Oc3c(C(CCN4CCCC(C)C4)c4ccc(N(C)C)cc4)c(OC)cc(OC)c32)cc(OC)c1OC (centres undefined)	?	-	-	?	-	-
CCOc1ccc(NC(=O)Cn2c(=O)n(-c3cccc(Cl)c3)c(=O)c3c2c2cc(C)ccc2n3C)cc1	.	.	.	.	-	-
CCC(O)C1CCN(C(=O)c2cc(COc3ccc4ncccc4c3)on2)CC1 (centres undefined)	-	-	?	-	3.7µM	4.1µM
COc1cccc(CN(C(=O)Cc2c[nH]c3ccccc23)C(C(=O)NC2CCCCC2)c2ccc(C)o2)c1 (centres undefined)	18.4µM	?	-	-67.8	16.4µM	16.4µM
Cc1cc(F)ccc1NC(=O)Cn1nc(N2CCN(c3ccccc3)CC2)ccc1=O	.	.	.	.	-	-
Cc1cc(-c2ccccc2)c2ccc(NC(=O)C(C)(C)C)nc2n1	?	-	-	-	15µM	21µM
CCCOc1cc(NCc2ccccc2)c2ncn(C(C)C)c2c1	-	-	-	?	?	?
COc1ccc2oc(-c3ccc(C)c(NC(=O)c4ccc(-c5ccccc5[N+](=O)[O-])o4)c3)nc2c1	.	.	.	.	9.2µM	18µM
Cc1cc(C(=O)N2CCN(c3ccc([N+](=O)[O-])cc3)CC2)co1	-	-	-	-	?	?
CCOC(=O)c1cnc2ccccc2c1Nc1ccc(N2CCOCC2)cc1	.	.	.	.	-	?
C[C@@H](C(=O)Nc1ccc2ccccc2c1)[C@@H]1C[C@@]1(C)[C@@H](NC(=O)c1cnccn1)c1ccccc1	-	-	-	-	?	26µM
CC(C)c1ccc(NC(=O)Cc2cn(C)c3ccccc23)cc1	-	-	-	-	16.4µM	-
Cc1nc2ccccc2c2ncccc12	-	-	-	-	-	-
C=CCOC(=O)C(C#N)c1nc2ccccc2nc1N1CCN(Cc2ccccc2)CC1 (centres undefined)	?	-	-	-	23.1µM	?
Cc1ccc(C2CCN(C(=O)c3cnn(-c4ccc(C)c(C)c4)c3C3CCN(C(=O)OC(C)(C)C)CC3)C2)cc1 (centres undefined)	.	.	.	.	13µM	10.3µM
Cc1ccc(-n2nnc3c(=O)oc4ccccc4c32)cc1	-	?	?	-	21µM	5.8µM
CCC(=O)NC(c1cccs1)c1ccc2cccnc2c1O (centres undefined)	3.7µM	?	?	-	4.6µM	2.9µM
N#CC1C(C#N)N2CCCN2C1c1ccc(Cl)cc1 (centres undefined)	-	-	-	-	7.31µM	8.2µM
COc1ccc(-c2noc(-c3ccc(NCc4cccnc4)c([N+](=O)[O-])c3)n2)cc1	.	.	.	.	-	?
O=C(CSc1nc(-c2cccc(F)c2)[nH]c1-c1ccccc1)Nc1ccc2c(c1)OCCO2	.	.	.	.	12µM	15µM
Cc1nc2c(-c3ccccc3)c(C)nn2c(C)c1CCC(=O)NC(C)CCc1ccco1 (centres undefined)	?	-	-	?	9.2µM	12µM
O=C(NCc1cccc(Cl)c1)C1Cc2c(-c3ccc(Cl)cc3)ccnc2O1 (centres undefined)	.	-	-	-	?	?
O=C(CC1N=C2c3ccccc3N=C(SCc3ccccc3F)N2C1=O)NCCc1ccccc1 (centres undefined)	.	.	.	.	20.6µM	20.6µM
SMILES	ELG1 repair inh	HT1080 IDH1KD tx	HT1080NT lethal	IL-1B inflam inh	TDP1 cell noCPT	DT40 TDP1 CPT
N#Cc1ccc(CN2CCC3(CC2)CCN(C(=O)c2ccncc2)CC3)cc1	.	.	.	.	-	-
COC(=O)c1ccc(NC(=O)CC2C(=O)N(c3ccc(Cl)cc3)C(=O)N2Cc2ccco2)cc1 (centres undefined)	.	.	.	.	18µM	16µM
CCOc1cc2c(cc1OCC)C(c1ccccc1)N(c1ccc(C(=O)O)cc1)C(=O)C2 (centres undefined)	-	-	-	-	-	-
O=C(/C=C/c1ccc(Cl)c(Cl)c1)Nc1cccnc1	.	-	-	-	-	-
CCCCNC(=O)C1CC(c2ccc(C(F)(F)F)cc2)=NO1 (centres undefined)	-	-	-	-	9.2µM	18.4µM
COc1ccccc1NC(=O)CCn1c(=O)c2cccn2c2ccccc21	-	-	-	-	23µM	?
